Compound activity (PubChem)
In the library only some 2.2% were active in any assay of this set; here they are far more common.
Shn3 inh set2 = reduction of Shn3 3'UTR firefly luciferase signal, primary screen, Schnurri-3 inhibitor project, cell-based, Clone20 osteoblasts, set 2 | inhibition, % at 12.5 µM | 360,000 compounds, 0.52% hits | Clone20 osteoblast Shn3 3'UTR firefly luciferase, 24 h;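 active = mean inhibition of at least 75% with every replicate also reaching 75%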;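 note: 0% = median of neutral control wells and 100% = pilot-screen positive control compound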
TRPM1 prom inh = inhibitors of MITF-dependent TRPM1 promoter reporter, primary screen, cell-based, SK-MEL-5, single point, luciferase; 330,000 compounds, 0.83% hits; SK-MEL-5 TRPM1 promoter luciferase, 24 h; inhibition, % at 12.5 µM;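 active = mean inhibition across replicates of 60% or more, whatever share of single replicates reaches that level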
PAX8 reporter = inhibitors of PAX8-driven TPO luciferase reporter, primary screen, RMG-I cells, single concentration. SteadyGlo, 24 h. inhibition, % at 12.6 µM. 360,000 compounds, 1.2% hits;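 active = mean replicate inhibition at least 60% with every replicate also reaching 60%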;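 note: luciferase light reporting Pax8 driven TPO promoter activity; plate controls were median of neutral control wells for no effect and mitoxantrone controls for full effect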
LGR2 antag = inhibitors of bursicon-induced LGR2 CRE-luciferase signal, primary screen, cell-based, HEK293, CRE-luciferase reporter, bursicon stimulation; Drosophila bursicon receptor LGR2 (rickets); bursicon-stimulated, 4 h; inhibition, % at 9.99 µM; 380,000 compounds, 0.35% hits; AID 720647, 2013;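 active = drop in luminescence signal, shown as inhibition above about 50% in the replicate tests, limit read from the data, passing the limit was not always enough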;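 note: agonist challenge used bursicon conditioned medium at about half maximal strength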
EWS-Fli inh = EWS/Fli-driven NR0B1 reporter inhibitors, primary screen, A673 cells, NR0B1 luciferase, luminescence, MLPCN library; 350,000 compounds, 0.67% hits; viability-normalised; inhibition, % at 12.6 µM; AID 651661, 2012;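 active = mean inhibition of at least 50% after viability correction, with every replicate also passing that limit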;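 note: firefly luciferase signal divided by Alamar Blue viability fluorescence both relative to DMSO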
LMP1 NFkB inh = EBV LMP1-driven NF-kappaB luciferase reporter inhibitors, primary screen, cell-based, luminescence, single point | LMP1-induced NF-kappaB luciferase reporter cells | inhibition, % at 12.5 µM | 350,000 compounds, 0.69% hits | AID 504558, 2011; in the data active = inhibition above about 41%;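 note: 0% = neutral control wells and 100% = reference inhibitor control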
Starred values were filed as active, the others as inactive; ? = inconclusive; nt = no result given.

SMILES | Shn3 inh set2 | TRPM1 prom inh | PAX8 reporter | LGR2 antag | EWS-Fli inh | LMP1 NFkB inh
O=C(O)c1cc(=O)c2c(OCC(O)COc3cccc4oc(C(=O)O)cc(=O)c34)cccc2o1 | -20 | 6 | 7 | -1 | 5 | 76*
O=C(CCS(=O)(=O)c1ccccc1)Nc1nc(-c2ccccn2)cs1 | 29 | 3 | 73* | 3 | 13 | 1
COc1ccc(CN2C(=O)CSCC2=O)cc1OC | -3 | 21 | 9 | -12 | 6 | 5
COc1cccc(-c2csc3ncnc(Sc4nnnn4C)c23)c1 | -12 | 71* | 99* | 46 | 19 | 75*
COc1ccc(S(=O)(=O)Nc2ccc3c(c2)C(=O)N([C@H](C)CO)C[C@@H](C)[C@@H](CN(C)S(=O)(=O)c2ccc(Cl)cc2)OCCCC[C@@H](C)O3)cc1 | nt | nt | 31 | 9 | 13 | nt
COc1ccc(-c2csc(NC(=O)c3ccccc3NS(=O)(=O)c3ccc(F)c(F)c3)n2)cc1 | 79 | 77* | 97* | 46 | 21 | ?
OC(c1cc(-c2ccc(C(F)(F)F)cc2)nc(C(F)(F)F)c1)C1CCCCN1 (stereo unspecified) | 96* | 100* | 88* | 2 | 35 | -12
c1cncc(CNc2ncnc3ccc(-c4ccoc4)cc23)c1 | 13 | 7 | -18 | 8 | -13 | 46*
C[C@@H]1CN([C@@H](C)CO)C(=O)c2cc(/C=C/c3ccccc3)cnc2O[C@H]1CN(C)Cc1cccnc1 | nt | nt | nt | 16 | 0 | nt
CCC(=O)N1CCN(c2ccc(NC(=O)c3ccc([N+](=O)[O-])o3)cc2Cl)CC1 | 96* | 87* | 99* | 5 | ? | -48
C[C@H]1CN([C@@H](C)CO)S(=O)(=O)c2ccc(C3=CCCCC3)cc2O[C@@H]1CN(C)C | nt | nt | nt | 7 | 6 | nt
C[C@@H]1CCCCO[C@H](CN(C)C(=O)Nc2ccccc2)[C@@H](C)CN([C@@H](C)CO)C(=O)c2cc(NS(=O)(=O)c3ccccc3)ccc2O1 | nt | nt | 18 | 8 | 2 | nt
C=CC[C@H](CC(=O)N(CCO)Cc1ccccc1)C(=O)N[C@H](COC(=O)[C@@H](CC=C)Cc1ccc(F)cc1)Cc1c[nH]c2ccccc12 | 7 | 3 | 82* | nt | 0 | 3
COc1cccc2sc(Nc3nc(-c4ccccn4)cs3)nc12 | 71 | 53 | nt | nt | nt | 46*
O=C(C1CC1)N1CC(=O)N2[C@H](CO)[C@H](c3ccc(-c4cccnc4)cc3)[C@@H]2C1 | nt | nt | -7 | 2 | -7 | nt
COc1ccc(-c2cc(=O)c3cc(O)ccc3o2)cc1 | -66 | nt | nt | -24 | -94 | -59
CN(C)S(=O)(=O)c1cccn1-c1ncc(C(F)(F)F)cc1Cl | 6 | 11 | 1 | nt | nt | 56*
CC1CCN(CC(CS(=O)(=O)c2ccc([N+](=O)[O-])cc2)N2CCC(C)CC2)CC1 (stereo unspecified) | -29 | 84* | 14 | -14 | 16 | -2
COc1ccc(S(=O)(=O)Nc2ccc3c(c2)CC(=O)N([C@@H](C)CO)C[C@H](C)[C@@H](CN(C)Cc2ccc4c(c2)OCO4)O3)cc1 | nt | nt | nt | 11 | 1 | nt
C[C@H]1CN([C@@H](C)CO)C(=O)c2cc(-c3ccccc3)cnc2O[C@@H]1CN(C)C(=O)C1CCCCC1 | nt | nt | 13 | 4 | -2 | nt
CCCN1C[C@H](C)[C@@H](OC)CN(C)C(=O)c2cc(NC(=O)c3ccno3)ccc2OC[C@@H]1C | nt | nt | -14 | 11 | -6 | nt
CO[C@H]1CN(C)C(=O)c2ccc(NC(=O)Nc3ccccc3F)cc2OC[C@@H](C)N(C(C)=O)C[C@H]1C | nt | nt | -15 | 6 | 0 | nt
C[C@@H]1CCCCO[C@@H](CN(C)C(=O)Nc2ccc(F)cc2)[C@@H](C)CN([C@H](C)CO)C(=O)c2cc(NS(=O)(=O)c3ccc(F)cc3)ccc2O1 | nt | nt | -7 | -4 | -7 | nt
O=C(CN(c1ccc(Br)cc1)S(=O)(=O)c1ccc(Cl)c([N+](=O)[O-])c1)NCC1CCCO1 (stereo unspecified) | 3 | 85* | 44 | -10 | 44 | 7
COc1ccc(NC(=O)Nc2cccc(F)c2)c(OC)c1 | -23 | -35 | -28 | -14 | -33 | 1
SMILES | Shn3 inh set2 | TRPM1 prom inh | PAX8 reporter | LGR2 antag | EWS-Fli inh | LMP1 NFkB inh
Cn1cc(CN2CCN(c3ncccn3)CC2)c(-c2cccc(Cl)c2)n1 | 10 | -2 | 1 | -108 | 4 | 3
CCCCN1C=CC(=C2C(=O)c3ccccc3C2=O)C=C1 | 91* | 96* | 82* | nt | 80* | 75*
Cc1onc(-c2ccccc2)c1C(=O)OCCOc1ccccc1F | 11 | -22 | -13 | -8 | -7 | -8
Cc1noc(C)c1NC(=O)N(C)C[C@@H]1Oc2ccc(N(C)C)cc2C(=O)N([C@@H](C)CO)C[C@@H]1C | nt | nt | 3 | 2 | 0 | nt
CCCN(CCC)CCNC(=O)CN1C(=O)COc2ccc(S(=O)(=O)N3CCOCC3)cc21 | 7 | -15 | 1 | -23 | -2 | -7
CO[C@H]1CN(C)C(=O)c2cc(NC(=O)C3CC3)ccc2OC[C@H](C)N(CCC(F)(F)F)C[C@@H]1C | nt | nt | 20 | 2 | -1 | nt
Cc1cc2ncn(/N=C/c3ccc([N+](=O)[O-])s3)c2cc1C | 3 | 43 | 22 | 2 | nt | -3
O=C1c2ccc3c4c(ccc(c24)C(=O)N1CCCCO)C(=O)N(CCCCO)C3=O | 37 | 102* | 30 | 3 | ? | 12
Cc1ccc2nc(-c3ccc(NC(=O)COC(=O)c4ccc([N+](=O)[O-])o4)cc3)sc2c1 | 16 | 7 | 34 | 83* | 55* | 17
C=CC[C@H](CC(=O)N(CCO)Cc1ccccc1)C(=O)NC[C@H](OC(=O)[C@@H](CC=C)Cc1ccc(F)cc1)c1ccccc1 | 89* | 17 | 55 | 8 | -4 | 4
C[C@@H]1CN([C@H](C)CO)C(=O)c2cc(NC(=O)Nc3ccc(F)cc3)ccc2O[C@H]1CN(C)C(=O)Nc1ccc(F)cc1 | nt | nt | nt | -17 | -5 | nt
COc1ccc(-c2c[n+](CC(=O)OC3CC(C)CCC3C(C)C)c3n2CCC3)cc1 (stereo unspecified) | 82 | 86* | 91* | 34 | 21 | 4
Cc1ccc(-c2cnc(C3CC3)o2)cc1S(=O)(=O)Nc1ccccc1 | 15 | 17 | nt | nt | nt | -4
COc1cccc(C#Cc2ccc([C@@H]3[C@H](CO)N4C(=O)CN(C(C)=O)C[C@@H]34)cc2)c1 | nt | nt | nt | 15 | nt | nt
c1ccc(-c2ccc(-c3nc(-c4ccccn4)no3)cc2)cc1 | 83* | nt | nt | 102* | 87* | 83*
COc1cccc2c1C(CO)N1C(C#N)C3CC(C(=O)O)C(C1C2)N3C (stereo unspecified) | -94 | 67* | nt | 92* | 24 | 89*
COc1ccccc1C#Cc1cnc2c(c1)C(=O)N([C@H](C)CO)C[C@@H](C)[C@H](CN(C)C(=O)CC1CC1)O2 | nt | nt | nt | -2 | 1 | nt
O=C(Nc1ccccc1)NN(C(=O)CCl)c1ccccc1 | 7 | 87* | 99* | 14 | 34 | 47*
